Data on 26 compounds can be found in PubChem BioAssay (Tox21).

Each structure is given as a SMILES string. Values joined by “and” are separate entries in the source; they are usually repeats but may differ in a detail not shown here. Equal values may be shown once. Unmarked numbers belong to inactive results. Inconclusive results are not listed. Active and inactive are the calls of the source. Unless noted, calls come from the whole dose curve; as a rule, active = well fitted curve in the direction sought with a large enough effect in the repeat runs; inconclusive = weak or mixed curves; inactive = no such curve, though single readings can be large; an effect the other way counts as inactive or inconclusive.

The nature of experiment [1]: A CellTox Green Cytotoxicity Assay to monitor cytotoxicity in HepG2 cells - 8 hour (AID 1224890). Note: nearly all actives have a fitted effect of over 45% in size. Conditions: CellTox Green fluorescence; series mostly up to 76.8 µM. In outline:
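Read-out is fluorescence of a cyanine dye excluded from live cells that stains DNA of dead HepG2 cells, with signal proportional to cytotoxicity. Plates were read at 0, 8, 16, 24, 32 and 40 h after compound addition.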

A short description of experiment [2]: qHTS assay to identify small molecule antagonists of the estrogen receptor alpha (ER-alpha) signaling pathway using the BG1 cell line in the presence of 0.1 nM 17-beta-estradiol - cell viability counter screen (AID 1259241). Note: nearly all actives have a fitted effect of over 40% in size. Note: potency is the fitted concentration of half-maximal effect. The note with it: VM7Luc4E2 (BG1) viability, CellTiter-Fluor protease, 22 h, 0.1 nM estradiol agonist added; series mostly up to 92.4 µM. In outline:
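VM7Luc4E2, 4,000 cells/well, phenol red-free medium + 10% charcoal-stripped FBS; 24 hr plating; cpd + 0.1 nM E2 final, 22 hr 37C/5% CO2; CellTiter-Fluor 30 min, fluorescence.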
Background: In qHTS, concentration-response curves come from the screen itself.

Experiment [3] can be described thus: qHTS assay to identify small molecule antagonists of the androgen receptor (AR) signaling pathway using the MDA cell line in the presence of 0.5 nM R1881 - cell viability counter screen (AID 1259242). Note: nearly all actives have a fitted effect of over 45% in size. Note: potency is the fitted concentration of half-maximal effect. Conditions: MDA-kb2 viability, CellTiter-Fluor protease fluorescence, 16 h; series mostly up to 92.4 µM. In outline: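 Counter screen for cytotoxicity run in the same wells as the AR antagonist reporter screen: MDA-kb2 cells were treated 16 hr with test compounds and 0.5 nM R1881, then live-cell protease activity was measured by fluorescence.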

Experiment [4] has as its target Androgen receptor (Homo sapiens) (UniProt P10275). Briefly: qHTS assay to identify small molecule antagonists of the androgen receptor (AR) signaling pathway using the MDA cell line in the presence of 0.5 nM R1881 (AID 1259243). Note: nearly all actives have a fitted effect of over 50% in size. Note: potency is the fitted concentration of half-maximal effect. The note with it: MDA-kb2 MMTV-luciferase, R1881 0.5 nM, 16 h; series mostly up to 92.4 µM. In outline: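 Luciferase luminescence is the read-out: compounds are tested for suppressing 0.5 nM R1881-driven MMTV reporter activity in MDA-kb2 cells after 16 hr at 37C.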

Experiment [5] concerns the target Estrogen receptor (Homo sapiens) (UniProt P03372). Briefly: qHTS assay to identify small molecule antagonists of the estrogen receptor alpha (ER-alpha) signaling pathway using the BG1 cell line in the presence of 0.1 nM 17-beta-estradiol (AID 1259244). Note: nearly all actives have a fitted effect of over 50% in size. Conditions: VM7Luc4E2 (BG1) ERE-luciferase, antagonist mode, 0.1 nM E2, 22 h; series mostly up to 92.4 µM. In outline:
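Cells: VM7Luc4E2, endogenous ER-alpha, 4x ERE-luc stable. Pre-culture 5 d, phenol red-free, charcoal-stripped FBS. Plated 24 h, compound + E2 0.1 nM final, 22 h 37C/5% CO2. Readout ONE-Glo luminescence.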

Experiment [6] can be described thus: qHTS assay to identify small molecule HDAC inhibitors - cell viability counter screen (AID 1259365). Note: nearly all actives have a fitted effect of over 50% in size. The note with it: HCT-116 viability, CellTiter-Glo ATP luminescence, 2 h; series mostly up to 92.4 µM. In outline:
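Luminescence from CellTiter-Glo, developed 30min at room temperature, reports viability of wild-type HCT-116 cells treated 2hr with compounds at 37 C and 5% CO2 after overnight plating.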

Experiment [7] can be described thus: qHTS assay to identify small molecule agonists of the sonic hedgehog signaling (Shh) pathway - cell viability counter screen (AID 1259366). Note: nearly all actives have a fitted effect of over 50% in size. Note: potency is the fitted concentration of half-maximal effect. Conditions: NIH/3T3 Gli1-Luc viability, CellTiter-Fluor, 24 h; series mostly up to 92.4 µM. In outline:
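Cytotoxicity counter screen run in the same wells as the Shh reporter assay. NIH/3T3 cells carrying a Gli1 response element–driven luciferase were treated with DMSO-dissolved compounds for 24hr, and live-cell protease activity was measured with CellTiter-Fluor.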

Experiment [8] can be described thus: qHTS assay to identify small molecule antagonists of the sonic hedgehog signaling (Shh) pathway - cell viability counter screen (AID 1259367). Note: nearly all actives have a fitted effect of over 55% in size. Note: potency is the fitted concentration of half-maximal effect. Conditions: NIH/3T3 Gli1-Luc viability, CellTiter-Fluor, 24 h; series mostly up to 92.4 µM. In outline:
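After a 4 hr settling period, 3T3 Gli1-Luc cells were treated with DMSO-dissolved chemicals and conditioned medium, kept 24 hr at 37C in 5% CO2, and assayed for viability by CellTiter-Fluor fluorescence following 1 hr reagent incubation.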

The nature of experiment [9]: qHTS assay to identify small molecule HDAC inhibitors (AID 1259364). Note: nearly all actives have a fitted effect of over 45% in size. Note: potency is the fitted concentration of half-maximal effect. The note with it: HCT-116 HDAC-Glo I/II luminescence, 2 h; series mostly up to 92.4 µM. In outline:
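Luminescence from a cell-permeant luminogenic class I/II HDAC substrate reports endogenous deacetylase activity in intact HCT-116 cells treated with compounds for 2 h.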

The nature of experiment [10]: qHTS assay to identify small molecule phospholipidosis (PLD) inducers (AID 1259344; active = well fitted curve in the direction sought with a large enough effect; an effect the other way counts as inactive or inconclusive). Conditions: HepG2 phospholipidosis, LipidTOX Red imaging, 24 h; series mostly up to 38.3 µM. In outline: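 HepG2 cells grown on collagen I take up LipidTOX Red while exposed to compound for 24 h; after fixation they are imaged at 20x and pit metrics are extracted.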
% is set by controls: 0 for no effect and ±100 for the full control effect.

Estrogen receptor (Homo sapiens), sequence (P03372 whole entry, looked up): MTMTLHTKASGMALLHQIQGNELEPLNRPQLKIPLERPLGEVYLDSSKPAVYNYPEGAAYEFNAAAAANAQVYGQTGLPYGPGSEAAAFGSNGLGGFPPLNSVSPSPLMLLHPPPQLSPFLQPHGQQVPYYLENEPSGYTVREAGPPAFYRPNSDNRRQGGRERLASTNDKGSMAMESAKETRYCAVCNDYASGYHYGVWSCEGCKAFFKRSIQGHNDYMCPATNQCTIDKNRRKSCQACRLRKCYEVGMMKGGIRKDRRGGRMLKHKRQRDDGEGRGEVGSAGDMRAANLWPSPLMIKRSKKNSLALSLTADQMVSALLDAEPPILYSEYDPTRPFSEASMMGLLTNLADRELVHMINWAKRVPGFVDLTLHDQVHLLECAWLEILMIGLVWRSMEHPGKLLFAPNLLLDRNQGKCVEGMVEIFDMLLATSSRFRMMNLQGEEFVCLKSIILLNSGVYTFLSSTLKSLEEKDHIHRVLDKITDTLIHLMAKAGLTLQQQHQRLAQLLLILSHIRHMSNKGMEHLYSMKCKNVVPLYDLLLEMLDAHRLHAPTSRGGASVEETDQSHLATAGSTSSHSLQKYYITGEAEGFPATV
Androgen receptor (Homo sapiens), sequence (P10275 whole entry, looked up): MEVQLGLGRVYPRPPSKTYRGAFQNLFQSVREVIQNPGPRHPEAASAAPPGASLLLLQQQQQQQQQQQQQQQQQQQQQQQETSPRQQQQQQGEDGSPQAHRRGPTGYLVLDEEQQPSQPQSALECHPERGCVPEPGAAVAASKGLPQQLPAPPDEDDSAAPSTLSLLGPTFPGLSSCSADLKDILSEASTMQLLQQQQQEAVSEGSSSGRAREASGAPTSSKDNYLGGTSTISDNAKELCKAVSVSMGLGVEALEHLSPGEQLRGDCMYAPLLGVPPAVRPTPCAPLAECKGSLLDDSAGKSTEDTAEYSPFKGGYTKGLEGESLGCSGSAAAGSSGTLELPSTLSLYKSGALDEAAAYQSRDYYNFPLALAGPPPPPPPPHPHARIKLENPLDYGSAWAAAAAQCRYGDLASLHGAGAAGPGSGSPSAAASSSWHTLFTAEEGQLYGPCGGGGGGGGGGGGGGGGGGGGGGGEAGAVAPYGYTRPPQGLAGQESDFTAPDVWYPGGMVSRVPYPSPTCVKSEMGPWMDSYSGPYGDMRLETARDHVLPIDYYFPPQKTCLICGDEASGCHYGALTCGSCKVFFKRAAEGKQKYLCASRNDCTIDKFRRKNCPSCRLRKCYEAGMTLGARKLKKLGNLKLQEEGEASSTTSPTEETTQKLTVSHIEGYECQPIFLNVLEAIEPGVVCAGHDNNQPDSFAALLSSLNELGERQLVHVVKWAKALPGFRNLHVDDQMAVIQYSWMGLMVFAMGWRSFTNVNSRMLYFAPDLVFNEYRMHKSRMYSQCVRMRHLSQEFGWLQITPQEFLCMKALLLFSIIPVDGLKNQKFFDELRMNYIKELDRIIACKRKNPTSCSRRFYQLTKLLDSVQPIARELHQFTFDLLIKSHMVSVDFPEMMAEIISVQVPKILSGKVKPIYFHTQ

`CCCCN(CCN(CCCC)C(=O)N1CCOCC1)C(=O)N1CCOCC1`: the Potency result in experiment [1], in [2], in [3], in [4], in experiment [5] and in experiment [6] was “inactive” throughout. In addition, the Potency entry in experiment [7] was “inactive”. In addition, in experiment [8], the Potency was 26.6 µM (active).
Turning to `CCC(=O)C1CC(C(C)C)CC=C1C` (stereo not drawn), the Potency entry in [1], in [2], in [3], in experiment [4], in experiment [5] and in experiment [9] was “inactive” throughout. Further, the Potency entry in experiment [6], in experiment [7] and in [8] was “inactive” throughout.
Regarding `OC(CCN1CCCC1)(c1ccccc1)C1CCCCC1` (stereo not drawn), the Potency entry in experiment [1], in experiment [2], in experiment [3], in experiment [4], in experiment [10] and in experiment [6] was “inactive” each time.
On to `C[C@@H]1CC(=O)NN=C1c1ccc(NN=C(C#N)C#N)cc1`, for which the Potency result in experiment [1], in experiment [5], in [10] and in experiment [6] was “inactive” throughout. For the same compound, the Potency in [2] is 21.1 µM (active) and 15 µM (active); in [3] it was 11.9 µM (active); in experiment [4], 21.1 µM (active); in [7], 13.3 µM (active); in experiment [8], 13.3 µM (active).
In the case of `O=C1Cc2cc(Cl)ccc2N1`, the Potency result in experiment [1], in experiment [2], in [3], in [4], in [9] and in experiment [6] was “inactive” throughout. The Potency result in [7] and in experiment [8] was “inactive” throughout.
Take `C[C@H]1C[C@H](O)c2ccsc2S1(=O)=O`: the Potency result in experiment [1], in experiment [2], in experiment [3], in experiment [4], in [5] and in experiment [9] was “inactive” throughout. Besides, the Potency entry in [6], in experiment [7] and in experiment [8] was “inactive” throughout.
In the case of `O=C(/C=C/c1ccccc1)OCCc1ccccc1`, the Potency entry in experiment [1], in [2], in [3], in experiment [4], in [5] and in [6] was “inactive” each time. The Potency result in [7] and in experiment [8] was “inactive” in each case. Also, the Potency in experiment [9] is 30.6 µM (active).
For `O=C(OC(=O)c1ccccc1)c1ccccc1`, the Potency result in [1], in [2], in [3], in [4], in experiment [5] and in experiment [9] was “inactive” in each case. For the same compound, the Potency entry in experiment [6], in [7] and in [8] was “inactive” each time.
For the compound `O=[N+]([O-])c1cc(C2CCCCC2)c(O)c([N+](=O)[O-])c1`, the Potency result in experiment [1], in [9] and in experiment [6] was “inactive” in each case. For the same compound, the Potency was 27.2 µM (active) in [2]; 15.3 µM (active) in [3]; 7.67 µM (active) in [4]; 24.3 µM (active) in experiment [7]; 24.3 µM (active) in experiment [8].
Regarding `CC(=O)OCC(=O)NCCCOc1cccc(CN2CCCCC2)c1`, the Potency entry in experiment [1], in [2], in experiment [3], in experiment [4], in experiment [10] and in experiment [9] was “inactive” in each case. Further, the Potency result in [7] and in experiment [8] was “inactive” throughout.
Regarding `c1cc(N(CC2CO2)CC2CO2)ccc1Cc1ccc(N(CC2CO2)CC2CO2)cc1` (stereo not drawn), the Potency result in [1], in experiment [2], in experiment [3] and in [6] was “inactive” each time. For the same compound, the Potency in experiment [4] is 27.3 µM (active); in experiment [7], 54.5 µM (active); in [8], 54.5 µM (active).
For the compound `CCC(=O)OC`, the Potency result in [1], in experiment [2], in [3], in [4], in [5] and in experiment [9] was “inactive” throughout. Moreover, the Potency entry in experiment [6], in experiment [7] and in experiment [8] was “inactive” each time.
`NC(=O)c1ccncc1`: the Potency result in experiment [1], in experiment [2], in experiment [3], in [4], in experiment [9] and in experiment [6] was “inactive” in each case. Moreover, the Potency entry in experiment [7] and in experiment [8] was “inactive” throughout.
Turning to `CCCCCC[C@@H](O)C/C=C\CCCCCCCC(=O)OCC(O)CO` (stereo partly drawn), the Potency entry in [1], in experiment [2], in [3], in experiment [4], in experiment [5] and in [9] was “inactive” each time. Moreover, the Potency result in experiment [6], in experiment [7] and in [8] was “inactive” in each case.
As for `COC(=O)CCS`, the Potency result in experiment [1], in experiment [2], in experiment [3], in experiment [5], in [9] and in experiment [6] was “inactive” in each case. In addition, the Potency entry in [7] and in experiment [8] was “inactive” throughout.
For `C=CC(C)(CCC=C(C)C)OC(=O)CC(C)C` (stereo not drawn), the Potency entry in experiment [1], in experiment [2], in [3], in experiment [5], in [9] and in experiment [6] was “inactive” throughout. The Potency result in [7] and in experiment [8] was “inactive” in each case.
Regarding `Cc1ccccc1N=C(N)Nc1ccccc1C`, the Potency entry in [1], in experiment [2], in [3], in experiment [5], in experiment [9] and in experiment [6] was “inactive” each time. The Potency entry in experiment [7] is “inactive”.
For `O=C(/C=C/c1ccc(O)c(O)c1)O[C@@H]1C[C@@](OC(=O)/C=C/c2ccc(O)c(O)c2)(C(=O)O)C[C@@H](O)[C@@H]1O`, the Potency entry in experiment [1], in experiment [2], in [3], in experiment [5], in [10] and in [9] was “inactive” in each case. Also, the Potency result in experiment [6], in experiment [7] and in experiment [8] was “inactive” in each case.
For `CC(C)=CCC/C(C)=C/CC/C(C)=C/CCC(=O)OC/C=C(\C)CCC=C(C)C`, the Potency entry in experiment [1], in [2], in experiment [3], in experiment [5], in experiment [9] and in experiment [6] was “inactive” each time. Further, the Potency entry in experiment [7] and in experiment [8] was “inactive” in each case. In addition, the PLD induction in experiment [10] is -0.0635% [at 1.53 µM].
On to `COc1cc(C(=O)NCCCCCC(=O)O)cc(OC)c1OC`, for which the Potency result in [1], in [2], in experiment [3], in experiment [5], in experiment [10] and in experiment [9] was “inactive” in each case. The Potency entry in experiment [6], in experiment [7] and in experiment [8] was “inactive” throughout.
As to `NCCNCCO`, the Potency entry in experiment [1], in experiment [2], in experiment [3], in experiment [5], in [9] and in experiment [6] was “inactive” each time. In addition, the Potency result in experiment [7] and in [8] was “inactive” throughout.
With `OC1(c2ccccc2)CCNCC1`, the Potency result in experiment [1], in experiment [2], in [3], in experiment [4], in experiment [7] and in experiment [8] was “inactive” in each case.
For the compound `CCOC(C)=O`, the Potency entry in experiment [1], in experiment [2], in experiment [3], in experiment [5], in [10] and in experiment [6] was “inactive” each time. Also, the Potency result in [7] and in [8] was “inactive” throughout.
Take `CCCC(=O)C(=O)O`: the Potency entry in [1], in experiment [2], in [3], in experiment [5], in [9] and in experiment [6] was “inactive” in each case. Besides, the Potency result in [7] and in [8] was “inactive” in each case.
In the case of `CCCCOc1ccc(OCCCN2CCOCC2)cc1`, the Potency result in [1], in [2], in experiment [3], in experiment [5], in [10] and in experiment [9] was “inactive” each time. Further, the Potency result in [6], in [7] and in experiment [8] was “inactive” each time.
Take `Cc1ccc(Cl)c(Nc2ccccc2C(=O)O)c1Cl`: the Potency entry in experiment [1], in experiment [2], in [3], in [5], in experiment [10] and in experiment [9] was “inactive” throughout. Besides, the Potency result in experiment [7] and in experiment [8] was “inactive” in each case.
